PubChem BioAssay (EPA / NIEHS)
Calls of active or inactive are those of the source. The calls were made as follows: active = hit-call score of the fitted dose curve at least 0.9, where 1 is the maximum; inactive = score below 0.9.

How the values were obtained:
[1] = read-out: Vascular endothelial growth factor receptor 2 (Homo sapiens) (UniProt P35968); assay: BSK_4H_VEGFRII: BioMAP Diversity Plus: 4H Assay for Vascular endothelial growth factor receptor 2 (VEGFR2) Biomarker Activity (AID 2283031); conditions: primary human endothelial cells (HUVEC); actives raise or lower the signal;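 as to AC50: cell-surface VEGFR2 protein level quantified by ELISA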
Outline: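 Primary human umbilical vein endothelial cells (4H system), 24 h exposure; cell-surface VEGFR2 measured by ELISA. Bidirectional fitting versus DMSO; cytotoxicity checked in parallel by SRB total-protein staining.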

[2] = read-out: Vascular cell adhesion molecule 1 (VCAM1), VCAM1 (gene 7412); assay: BSK_4H_VCAM1: BioMAP Diversity Plus: 4H Assay for Vascular cell adhesion molecule 1 (VCAM1) Biomarker Activity (AID 2283033); conditions: primary human endothelial cells (HUVEC); actives raise or lower the signal
Outline: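 Chemicals are added to primary human umbilical vein endothelial cells. After 24 h, VCAM-1 levels are measured by ELISA. Values come from bidirectional fitting referenced to DMSO.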

[3] = read-out: Interferon-gamma inducible Protein 10 (IP10), CXCL10 (gene 3627); assay: BSK_BE3C_IP10: BioMAP Diversity Plus: BE3C Assay for Interferon-gamma inducible Protein 10 (IP10) Biomarker Activity (AID 2283034); conditions: primary human bronchial epithelial cells; actives raise or lower the signal
Outline: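 IP-10 quantified by ELISA serves as the endpoint. Cells: primary human bronchial epithelium, read 24 h after compound addition. Activity is derived by bidirectional fitting with DMSO as negative control.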

[4] = read-out: Monokine induced gamma interferon (MIG), CXCL9 (gene 4283); assay: BSK_BE3C_MIG: BioMAP Diversity Plus: BE3C Assay for Monokine induced gamma interferon (MIG) Biomarker Activity (AID 2283035); conditions: primary human bronchial epithelial cells; actives raise or lower the signal
Outline: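 hu bronchial epithelial 1° cells, 24 h cpd; MIG by ELISA; bidirectional fit, DMSO = baseline.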

[5] = read-out: Transforming growth factor beta 1 (TGFb1), TGFB1 (gene 7040); assay: BSK_BE3C_TGFb1: BioMAP Diversity Plus: BE3C Assay for Transforming growth factor beta 1 (TGFb1) Biomarker Activity (AID 2283036); conditions: primary human bronchial epithelial cells; actives raise or lower the signal
Outline: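 Bronchial epithelial primary cells are treated with test chemical, then TGF-b1 is quantified by ELISA after 24 hours. Values derive from bidirectional fitting against DMSO, with cytotoxicity checked by SRB staining in parallel cultures.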

[6] = read-out: Plasminogen activator inhibitor-1 (PAI1), SERPINE1 (gene 5054); assay: BSK_BE3C_PAI1: BioMAP Diversity Plus: BE3C Assay for Plasminogen activator inhibitor-1 (PAI1) Biomarker Activity (AID 2283037); conditions: primary human bronchial epithelial cells; actives raise or lower the signal
Outline: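 Values derive from bidirectional fitting against DMSO baseline of PAI-1 levels, measured by ELISA in human bronchial epithelial cells 24 h after compound addition.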

[7] = read-out: urokinase plasminogen activator (uPA), PLAU (gene 5328); assay: BSK_BE3C_uPA: BioMAP Diversity Plus: BE3C Assay for urokinase plasminogen activator (uPA) Biomarker Activity (AID 2283038); conditions: primary human bronchial epithelial cells; actives raise or lower the signal
Outline: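 Primary human bronchial epithelial cells, uPA measured by ELISA 24 h after dosing. Bidirectional change relative to DMSO; cytotoxicity checked in parallel cultures by sulforhodamine B total-protein staining.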

[8] = read-out: Urokinase-type plasminogen activator receptor (uPAR), PLAUR (gene 5329); assay: BSK_BE3C_uPAR: BioMAP Diversity Plus: BE3C Assay for Urokinase-type plasminogen activator receptor (uPAR) Biomarker Activity (AID 2283039); conditions: primary human bronchial epithelial cells; actives raise or lower the signal
Outline: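 Steps: dose human primary bronchial epithelial cells, incubate 24 h, measure uPAR by ELISA, then fit gain- or loss-of-signal response bidirectionally relative to DMSO.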

[9] = read-out: Interleukin-6 (IL6), IL6 (gene 3569); assay: BSK_CASM3C_IL6: BioMAP Diversity Plus: CASM3C Assay for Interleukin-6 (IL6) Biomarker Activity for (AID 2283040); conditions: primary human coronary artery smooth muscle cells; actives raise or lower the signal
[10] = read-out: Tissue plasminogen activator (tPA), PLAT (gene 5327); assay: BSK_BE3C_tPA: BioMAP Diversity Plus: BE3C Assay for Tissue plasminogen activator (tPA) Biomarker Activity (AID 2283041); conditions: primary human bronchial epithelial cells; actives raise or lower the signal
Outline: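 Gain- or loss-of-signal in tPA, measured by ELISA, derived by bidirectional fitting against DMSO. Cells: human primary bronchial epithelial; read at 24 h after chemical dosing.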

[11] = read-out: Interleukin-8 (IL8), CXCL8 (gene 3576); assay: BSK_CASM3C_IL8: BioMAP Diversity Plus: CASM3C Assay for Interleukin-8 (IL8) Biomarker Activity (AID 2283042); conditions: primary human coronary artery smooth muscle cells; actives raise or lower the signal;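 also: IL-8 protein level quantified by ELISA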
[12] = read-out: Human Leukocyte Antigen - DR isotype (HLADR), HLA-DRA (gene 3122); assay: BSK_CASM3C_HLADR: BioMAP Diversity Plus: CASM3C Assay for Human Leukocyte Antigen - DR isotype (HLADR) Biomarker Activity (AID 2283043); conditions: primary human coronary artery smooth muscle cells; actives raise or lower the signal;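 also: cell-surface HLA-DR protein level quantified by ELISA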
[13] = read-out: Macrophage colony-stimulating factor (MCSF), CSF1 (gene 1435); assay: BSK_CASM3C_MCSF: BioMAP Diversity Plus: CASM3C Assay for Macrophage colony-stimulating factor (MCSF) Biomarker Activity (AID 2283044); conditions: primary human coronary artery smooth muscle cells; actives raise or lower the signal;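 also: M-CSF protein amount quantified by ELISA after 24 h exposure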
[14] = read-out: Low-density lipoprotein receptor (LDLR), LDLR (gene 3949); assay: BSK_CASM3C_LDLR: BioMAP Diversity Plus: CASM3C Assay for Low-density lipoprotein receptor (LDLR) Biomarker Activity (AID 2283045); conditions: primary human coronary artery smooth muscle cells; actives raise or lower the signal;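 also: LDLR protein level on the cell surface quantified by ELISA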
[15] = read-out: Monocyte Chemoattractant Protein-1 (MCP1), CCL2 (gene 6347); assay: BSK_CASM3C_MCP1: BioMAP Diversity Plus: CASM3C Assay for Monocyte Chemoattractant Protein-1 (MCP1) Biomarker Activity (AID 2283046); conditions: primary human coronary artery smooth muscle cells; actives raise or lower the signal;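 also: MCP-1 level quantified by ELISA 24 h after dosing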
[16] = BSK_CASM3C_Proliferation: Cell Proliferation Assessment in the BioMAP Diversity Plus: CASM3C Assay (AID 2283047); conditions: primary human coronary artery smooth muscle cells;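 also: sulforhodamine B total protein stain as relative cell number at 560 nm; sub-confluent cells exposed 48 h before staining; fitted both ways against DMSO so gain or loss of cell number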
[17] = read-out: Monokine induced gamma interferon (MIG), CXCL9 (gene 4283); assay: BSK_CASM3C_MIG: BioMAP Diversity Plus: CASM3C Assay for Monokine induced gamma interferon (MIG) Biomarker Activity (AID 2283048); conditions: primary human coronary artery smooth muscle cells; actives raise or lower the signal;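 also: MIG protein level measured by ELISA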
[18] = read-out: serum amyloid A (SAA), SAA1 (gene 6288); assay: BSK_CASM3C_SAA: BioMAP Diversity Plus: CASM3C Assay for serum amyloid A (SAA) Biomarker Activity (AID 2283049); conditions: primary human coronary artery smooth muscle cells; actives raise or lower the signal;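 also: SAA protein level quantified by ELISA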
[19] = BSK_CASM3C_SRB: Viability Assessment in the BioMAP Diversity Plus: CASM3C Assay (AID 2283050); conditions: primary human coronary artery smooth muscle cells;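 also: total protein by SRB staining as cytotoxicity measure in parallel cultures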
[20] = read-out: Human Leukocyte Antigen - DR isotype (HLADR), HLA-DRA (gene 3122); assay: BSK_BE3C_HLADR: BioMAP Diversity Plus: BE3C Assay for Human Leukocyte Antigen - DR isotype (HLADR) Biomarker Activity (AID 2283032); conditions: primary human bronchial epithelial cells; actives raise or lower the signal
Outline: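 Chemicals are dosed onto BE3C bronchial epithelial cultures of human origin and left 24 h. HLA-DR is then measured by ELISA, and the endpoint is fitted in both directions using DMSO as the activity baseline.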

Measured: AC50

CN(c1nccc(=O)[nH]1)C1CCN(c2nc3ccccc3n2Cc2ccc(F)cc2)CC1
active: [2] 0.0185 µM
not listed: [20]
inactive: all other assays above

IC(I)I
inactive: all assays above

c1ccc(CCc2ccccc2)cc1
inactive: [1] | [4] | [11] | [16] | [17]
active: [20] 30.3 µM | [2] 35.9 µM | [3] 29.7 µM | [5] 27.8 µM | [6] 29.3 µM | [7] 28.9 µM | [8] 20 µM | [9] 26.8 µM | [10] 30.6 µM | [12] 29 µM | [13] 29.5 µM | [14] 30.6 µM | [15] 33.1 µM | [18] 26.4 µM | [19] 29.1 µM

CC(C=O)Cc1ccc(C(C)(C)C)cc1 (configuration not stated)
inactive: [4] | [5] | [6] | [7] | [8] | [11] | [14] | [18]
active: [1] 32.9 µM | [20] 28.9 µM | [2] 34.5 µM | [3] 29.7 µM | [9] 28.5 µM | [10] 24.8 µM | [12] 28.8 µM | [13] 27.5 µM | [15] 30.6 µM | [16] 32.3 µM | [17] 30.7 µM | [19] 31.3 µM

CCCCN(CCCC)C(=O)N(CCCC)CCCC
active: [1] 23.7 µM | [2] 23.7 µM | [3] 9.08 µM | [4] 20 µM | [5] 5.38 µM | [6] 9.25 µM | [7] 9.69 µM | [8] 7.37 µM | [9] 20 µM | [10] 6.94 µM | [11] 20 µM | [12] 12.5 µM | [13] 17.4 µM | [14] 20 µM | [15] 20 µM | [16] 10.4 µM | [17] 20 µM | [18] 10.8 µM | [19] 13.9 µM

Oc1c(Cl)cc(Cl)c(Cl)c1Cc1c(O)c(Cl)cc(Cl)c1Cl
inactive: [5] | [7] | [10] | [11] | [14]
active: [1] 0.675 µM | [2] 12.8 µM | [3] 8.17 µM | [4] 8.39 µM | [6] 3.97 µM | [8] 20 µM | [9] 7.83 µM | [12] 2.28 µM | [13] 8.79 µM | [15] 30.7 µM | [16] 5.37 µM | [17] 19.8 µM | [18] 3.97 µM | [19] 7.17 µM
